Drawing on ChEMBL document CHEMBL3988442, “University of Dundee, Small-Polar-MMV Screening Library” (2021), this text covers Percent Effect for five compounds.

What all share (set-up): scale not given: direction of the effect not stated beside the values
Assay [1] deals with Protein translocase subunit SecA (Escherichia coli (strain K12)) (UniProt P10408). Description: Assay to Identify E. coli SecA ATPase Inhibitors. The class given is functional. The conditions noted are these: 30 µM.
Assay [2] deals with T1, Ubiquitin-activating enzyme e1, putative (Leishmania donovani (strain BPK282A1)) (UniProt E9BSI1).
T1 sequence (whole entry): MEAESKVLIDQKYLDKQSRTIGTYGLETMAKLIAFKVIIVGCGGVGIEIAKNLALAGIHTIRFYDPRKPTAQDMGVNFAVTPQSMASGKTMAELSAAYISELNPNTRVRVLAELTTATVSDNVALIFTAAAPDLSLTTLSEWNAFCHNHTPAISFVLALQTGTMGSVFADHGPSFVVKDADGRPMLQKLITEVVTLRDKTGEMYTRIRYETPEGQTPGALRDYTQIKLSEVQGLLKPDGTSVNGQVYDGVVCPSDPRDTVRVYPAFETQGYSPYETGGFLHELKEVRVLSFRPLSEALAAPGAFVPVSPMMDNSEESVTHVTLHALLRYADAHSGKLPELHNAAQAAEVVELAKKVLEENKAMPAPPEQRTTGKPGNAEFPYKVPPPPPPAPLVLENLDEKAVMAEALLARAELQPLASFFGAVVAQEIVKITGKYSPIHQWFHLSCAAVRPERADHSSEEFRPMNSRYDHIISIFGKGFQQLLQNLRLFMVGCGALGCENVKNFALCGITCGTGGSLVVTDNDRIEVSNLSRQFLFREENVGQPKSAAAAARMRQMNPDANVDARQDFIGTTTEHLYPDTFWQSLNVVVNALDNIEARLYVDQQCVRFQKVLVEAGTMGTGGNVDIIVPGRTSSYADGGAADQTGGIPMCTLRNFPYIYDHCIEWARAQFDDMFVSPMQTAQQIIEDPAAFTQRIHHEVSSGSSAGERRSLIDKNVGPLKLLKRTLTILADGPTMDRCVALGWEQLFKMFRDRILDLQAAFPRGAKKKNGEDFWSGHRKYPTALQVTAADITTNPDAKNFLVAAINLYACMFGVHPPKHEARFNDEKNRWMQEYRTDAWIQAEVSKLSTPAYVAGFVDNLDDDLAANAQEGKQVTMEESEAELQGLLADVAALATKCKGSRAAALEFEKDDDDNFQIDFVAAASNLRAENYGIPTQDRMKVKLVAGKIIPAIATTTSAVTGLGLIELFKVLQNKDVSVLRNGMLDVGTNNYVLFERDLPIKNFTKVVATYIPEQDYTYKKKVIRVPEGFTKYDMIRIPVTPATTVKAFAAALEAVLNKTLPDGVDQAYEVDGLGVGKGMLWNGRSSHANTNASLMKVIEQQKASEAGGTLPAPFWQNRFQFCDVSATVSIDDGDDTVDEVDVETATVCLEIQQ
Description: Leishmania donovani Ubiquitin Activating Enzyme (LdE1). In kind it is functional. The conditions noted are these: 30 µM.

Assay [3] deals with T2, Aspartate--tRNA(Asp/Asn) ligase (Mycobacterium tuberculosis (strain ATCC 25618 / H37Rv)) (UniProt P9WFW3).
T2 sequence (whole entry): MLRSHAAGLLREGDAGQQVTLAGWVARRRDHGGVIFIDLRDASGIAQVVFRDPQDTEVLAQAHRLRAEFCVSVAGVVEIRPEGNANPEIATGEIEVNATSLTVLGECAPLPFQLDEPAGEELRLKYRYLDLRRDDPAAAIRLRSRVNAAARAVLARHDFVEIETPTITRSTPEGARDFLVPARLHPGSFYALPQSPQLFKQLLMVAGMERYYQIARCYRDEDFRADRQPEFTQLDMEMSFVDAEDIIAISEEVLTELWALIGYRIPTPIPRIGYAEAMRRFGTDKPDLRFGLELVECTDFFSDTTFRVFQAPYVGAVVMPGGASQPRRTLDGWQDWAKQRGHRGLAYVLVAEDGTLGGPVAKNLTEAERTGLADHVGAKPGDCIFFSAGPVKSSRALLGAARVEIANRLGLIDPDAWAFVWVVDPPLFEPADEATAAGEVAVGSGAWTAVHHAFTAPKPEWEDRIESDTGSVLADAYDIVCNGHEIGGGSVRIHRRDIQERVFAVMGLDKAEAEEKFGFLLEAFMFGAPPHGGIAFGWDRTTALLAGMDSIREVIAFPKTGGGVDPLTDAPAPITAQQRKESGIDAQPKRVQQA
Description: Assay for Asp RNA synthetase-1 from Mycobacterium tuberculosis. The conditions noted are these: 30 µM. The class given is functional.

In assay [4] the target is AMP-activated protein kinase, AMPK (Homo sapiens) (UniProt P54646+O43741+P54619+Q9UGJ0+Q9Y478+Q13131+Q9UGI9). Put plainly: AMP-dependent Kinase enzyme assay. An in vitro enzyme assay that detects ADP turnover that is directly proportional to AMPK activity. This uses naive AMPK that is activated during the assay with MK-8722. The conditions noted are these: 30 µM. In kind it is functional.

Assay [5] has as its target Sialic acid-binding Ig-like lectin 9 (Homo sapiens) (UniProt Q9Y336). Description: Hs-Siglec9 ALPHAscreen SOP 20170721. The conditions noted are these: 10 µM. In general terms: Alpha assays give light when donor and acceptor beads are brought close together.
The subject of the next assay is Trypanosoma cruzi. Put plainly: Trypanosoma cruzi phosphomannomutase and mannose-1-phosphate guanylyltransferase assay. In kind it is functional. The conditions noted are these: 10 µM.
In assay [6] the target is T3, Arginase-2, mitochondrial (Homo sapiens) (UniProt P78540).
T3 sequence (whole entry): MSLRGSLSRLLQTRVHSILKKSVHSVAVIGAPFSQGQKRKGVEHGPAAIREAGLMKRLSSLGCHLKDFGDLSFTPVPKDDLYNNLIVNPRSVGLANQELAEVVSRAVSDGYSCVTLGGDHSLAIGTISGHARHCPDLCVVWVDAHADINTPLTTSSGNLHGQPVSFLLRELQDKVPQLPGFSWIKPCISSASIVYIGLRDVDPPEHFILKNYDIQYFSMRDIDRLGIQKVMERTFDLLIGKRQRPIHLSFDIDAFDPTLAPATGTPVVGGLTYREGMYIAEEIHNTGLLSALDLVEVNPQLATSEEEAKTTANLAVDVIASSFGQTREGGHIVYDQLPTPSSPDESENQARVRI
Put plainly: in vitro enzyme assay to detect the production of urea directly proportional to the activity of Arginase II. Also: in the data most compounds retested in dose-response had high values. The conditions noted are these: 33.3 µM. The class given is functional.

The target in assay [7] is T4, Proteasome subunit beta (Trypanosoma cruzi) (UniProt O96673).
T4 sequence (whole entry): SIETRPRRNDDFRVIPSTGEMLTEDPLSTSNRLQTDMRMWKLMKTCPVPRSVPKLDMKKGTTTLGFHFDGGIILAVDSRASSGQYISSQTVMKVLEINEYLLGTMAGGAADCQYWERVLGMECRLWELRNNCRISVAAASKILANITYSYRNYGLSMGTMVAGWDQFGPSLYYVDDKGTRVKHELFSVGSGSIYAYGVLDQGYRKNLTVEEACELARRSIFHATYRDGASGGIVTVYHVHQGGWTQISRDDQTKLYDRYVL
Description: Trypanosoma cruzi proteasome chymotrypsin-like activity (TcProtChymo) assay. Also: in the data most compounds retested in dose-response had high values. The class given is functional. The conditions noted are these: 9.37 µM.

The species named for the next assay is Homo sapiens. Description: To identify inhibition of the IFN signalling (Jak-Stat) pathway via expression of an eGFP reporter gene under the control of an IFN-stimulated response element (ISRE) containing MxA promoter. The class given is functional. The conditions noted are these: 30 µM. Background: Reporter assays use an easily measured gene product as a stand-in for the process of interest.

In assay [8] the target is Shiga toxin 2 (Escherichia coli O157:H7) (UniProt P09385+P09386). Description: E. coli 0.157:H7 Shiga Toxin SOP - stx2 screening assay. In kind it is functional. The conditions noted are these: 30 µM.
Assay [9] has as its target T5, Tyrosyl-tRNA synthetase, putative (Trypanosoma cruzi (strain CL Brener)) (UniProt Q4DSP6).
T5 sequence (whole entry): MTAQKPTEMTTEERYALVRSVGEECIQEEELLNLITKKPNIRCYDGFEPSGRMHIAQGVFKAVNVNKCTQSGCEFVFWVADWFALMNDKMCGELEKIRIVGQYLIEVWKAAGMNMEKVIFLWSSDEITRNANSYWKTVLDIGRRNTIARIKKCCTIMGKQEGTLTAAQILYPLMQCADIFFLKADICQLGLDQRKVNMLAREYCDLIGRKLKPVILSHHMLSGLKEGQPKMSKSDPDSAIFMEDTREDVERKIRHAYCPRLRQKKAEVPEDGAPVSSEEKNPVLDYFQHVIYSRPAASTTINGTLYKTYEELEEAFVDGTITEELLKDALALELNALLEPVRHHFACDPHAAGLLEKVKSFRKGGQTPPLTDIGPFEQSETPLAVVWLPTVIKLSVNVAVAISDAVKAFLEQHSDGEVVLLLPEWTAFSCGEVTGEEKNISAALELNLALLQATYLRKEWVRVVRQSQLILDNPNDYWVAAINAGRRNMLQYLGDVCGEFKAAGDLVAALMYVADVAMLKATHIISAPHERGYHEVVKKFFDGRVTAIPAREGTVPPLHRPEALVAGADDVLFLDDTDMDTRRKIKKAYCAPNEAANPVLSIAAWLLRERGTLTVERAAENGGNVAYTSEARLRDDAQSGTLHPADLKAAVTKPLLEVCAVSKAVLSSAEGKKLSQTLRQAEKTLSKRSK
Put plainly: Trypanosoma cruzi tyrosyl tRNA synthetase (TcYRS) _High Tyrosine SOP. Also: in the data most compounds retested in dose-response had high values. In kind it is functional. The conditions noted are these: 30 µM.

In assay [10] the target is T5, Tyrosyl-tRNA synthetase, putative (Trypanosoma cruzi (strain CL Brener)). Description: Trypanosoma cruzi tyrosyl tRNA synthetase (TcYRS) SOP. The class given is functional. The conditions noted are these: 30 µM.
The target in assay [11] is Chromo domain-containing protein 1 (Saccharomyces cerevisiae (strain ATCC 204508 / S288c) (Baker's yeast)) (UniProt P32657). Description: ScCHD-1 Enzyme Inhibition Assay. Also: in the data most compounds retested in dose-response had high values. The conditions noted are these: 30 µM. In kind it is functional.

For some assays here: Entries with a potency or affinity are not part of this list.

Chromo domain-containing protein 1 (Saccharomyces cerevisiae (strain ATCC 204508 / S288c) (Baker's yeast)), sequence (P32657 whole entry, the tested form may be a part): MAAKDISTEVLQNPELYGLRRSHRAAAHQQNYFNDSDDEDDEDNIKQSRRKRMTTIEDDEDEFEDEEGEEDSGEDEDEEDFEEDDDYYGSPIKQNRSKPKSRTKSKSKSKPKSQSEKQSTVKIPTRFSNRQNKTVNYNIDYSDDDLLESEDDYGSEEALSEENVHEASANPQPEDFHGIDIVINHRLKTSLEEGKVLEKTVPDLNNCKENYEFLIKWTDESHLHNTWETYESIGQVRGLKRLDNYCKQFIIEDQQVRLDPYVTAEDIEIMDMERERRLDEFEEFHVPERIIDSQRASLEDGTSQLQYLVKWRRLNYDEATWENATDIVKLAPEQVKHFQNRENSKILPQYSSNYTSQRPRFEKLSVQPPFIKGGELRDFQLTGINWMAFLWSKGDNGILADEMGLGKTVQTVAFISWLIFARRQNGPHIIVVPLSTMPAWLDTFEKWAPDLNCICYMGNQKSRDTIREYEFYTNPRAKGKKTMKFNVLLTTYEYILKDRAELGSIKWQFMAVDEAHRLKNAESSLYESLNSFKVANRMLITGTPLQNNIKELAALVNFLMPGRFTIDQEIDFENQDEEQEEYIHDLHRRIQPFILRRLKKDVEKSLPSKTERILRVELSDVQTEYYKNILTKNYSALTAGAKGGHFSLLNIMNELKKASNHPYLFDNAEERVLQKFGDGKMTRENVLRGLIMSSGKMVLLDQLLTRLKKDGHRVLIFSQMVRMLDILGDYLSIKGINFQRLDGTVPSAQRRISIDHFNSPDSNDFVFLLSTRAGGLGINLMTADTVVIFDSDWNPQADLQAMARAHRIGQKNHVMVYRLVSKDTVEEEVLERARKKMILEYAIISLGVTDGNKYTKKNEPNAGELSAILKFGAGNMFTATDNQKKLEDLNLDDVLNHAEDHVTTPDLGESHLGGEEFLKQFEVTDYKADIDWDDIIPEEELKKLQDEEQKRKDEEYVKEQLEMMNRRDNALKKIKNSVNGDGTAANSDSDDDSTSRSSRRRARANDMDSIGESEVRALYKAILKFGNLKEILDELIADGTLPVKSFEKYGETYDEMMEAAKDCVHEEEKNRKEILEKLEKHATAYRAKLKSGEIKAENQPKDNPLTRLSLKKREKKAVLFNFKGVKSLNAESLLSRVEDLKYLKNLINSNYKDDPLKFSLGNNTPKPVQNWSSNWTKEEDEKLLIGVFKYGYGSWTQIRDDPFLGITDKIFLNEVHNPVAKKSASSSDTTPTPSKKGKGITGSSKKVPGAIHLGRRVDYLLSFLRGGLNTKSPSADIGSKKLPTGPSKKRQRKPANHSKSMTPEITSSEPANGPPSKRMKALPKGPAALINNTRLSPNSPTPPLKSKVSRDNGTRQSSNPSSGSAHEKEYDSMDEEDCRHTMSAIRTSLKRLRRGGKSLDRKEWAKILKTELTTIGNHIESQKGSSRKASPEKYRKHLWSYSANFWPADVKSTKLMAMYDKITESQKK
Protein translocase subunit SecA (Escherichia coli (strain K12)), sequence (P10408 whole entry): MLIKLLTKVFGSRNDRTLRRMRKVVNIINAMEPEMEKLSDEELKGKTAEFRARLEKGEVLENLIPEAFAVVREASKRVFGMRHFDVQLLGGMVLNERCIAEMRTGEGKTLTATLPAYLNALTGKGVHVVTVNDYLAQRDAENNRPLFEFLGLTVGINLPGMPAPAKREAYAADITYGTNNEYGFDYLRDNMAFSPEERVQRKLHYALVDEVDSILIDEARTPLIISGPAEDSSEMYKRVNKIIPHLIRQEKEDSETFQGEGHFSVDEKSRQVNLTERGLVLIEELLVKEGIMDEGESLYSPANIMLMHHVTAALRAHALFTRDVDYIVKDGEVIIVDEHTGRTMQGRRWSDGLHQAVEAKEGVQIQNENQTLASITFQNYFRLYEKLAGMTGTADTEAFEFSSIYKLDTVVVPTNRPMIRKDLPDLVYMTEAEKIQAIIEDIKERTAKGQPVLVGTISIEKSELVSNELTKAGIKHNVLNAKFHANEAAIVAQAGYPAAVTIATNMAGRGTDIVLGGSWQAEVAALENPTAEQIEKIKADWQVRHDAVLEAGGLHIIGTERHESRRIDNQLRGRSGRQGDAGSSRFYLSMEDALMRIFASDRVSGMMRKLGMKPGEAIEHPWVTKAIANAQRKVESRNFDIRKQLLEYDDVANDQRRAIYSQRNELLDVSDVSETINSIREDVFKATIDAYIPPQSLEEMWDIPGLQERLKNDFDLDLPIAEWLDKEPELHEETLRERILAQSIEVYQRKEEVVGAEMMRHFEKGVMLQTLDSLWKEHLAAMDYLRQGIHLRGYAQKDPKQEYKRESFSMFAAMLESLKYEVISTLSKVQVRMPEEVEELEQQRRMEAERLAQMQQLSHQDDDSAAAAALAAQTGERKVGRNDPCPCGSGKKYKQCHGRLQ
Sialic acid-binding Ig-like lectin 9 (Homo sapiens), sequence (Q9Y336 whole entry): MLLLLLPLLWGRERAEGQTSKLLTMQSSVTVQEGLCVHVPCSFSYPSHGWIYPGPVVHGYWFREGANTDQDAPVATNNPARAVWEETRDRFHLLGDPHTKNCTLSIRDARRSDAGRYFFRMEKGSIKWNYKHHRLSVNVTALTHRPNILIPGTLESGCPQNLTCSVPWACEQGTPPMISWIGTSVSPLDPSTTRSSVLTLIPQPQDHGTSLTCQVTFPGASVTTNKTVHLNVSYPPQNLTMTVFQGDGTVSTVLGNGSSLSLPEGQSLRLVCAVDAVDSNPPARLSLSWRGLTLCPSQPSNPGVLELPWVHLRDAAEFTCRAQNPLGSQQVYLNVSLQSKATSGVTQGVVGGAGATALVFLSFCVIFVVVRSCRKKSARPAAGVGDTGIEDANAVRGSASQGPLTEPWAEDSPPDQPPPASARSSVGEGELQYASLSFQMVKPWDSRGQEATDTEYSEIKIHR

Turning to `CC(C)c1nc(N2CCN3CCCC3C2)c2cnn(C)c2n1` (stereo not given), the Percent Effect is -0.588% in [1]; 8.22% in assay [2]; 4.74% in [3]; -0.789% in assay [4]; 7.41% in assay [5]; 1.98% in the assay with Trypanosoma cruzi. For the same compound, the Percent Effect in assay [6] is -6.79%; in assay [7] it was 8.82%; in the assay listed under Homo sapiens it was -37.1%; in [8], -16.2%; in assay [9] it was 8.33%; in assay [10] it was 16.1%. In addition, the Percent Effect in [11] was -6.37%.
In the case of `c1cncc(OC[C@@H]2CCC[C@@]23CNCCO3)c1`, the Percent Effect in [1] was -5.75%; in [2], 8.11%; in assay [3] it was 1.15%; in assay [4] it was 89.4%; in [5], -7.32%; in the assay on Trypanosoma cruzi it was -6.75%. The Percent Effect in assay [6] was -3.5%; in assay [7] it was 13.1%; in the assay listed under Homo sapiens, 9.54%; in assay [8] it was -12.4%; in assay [9], -3.24%; in assay [10] it was 0%. In assay [11], the Percent Effect is -2.43%.
As to `CN(C)C(=O)CN1CCN(C(=O)Cc2csc(-c3ncccn3)n2)CC1`, the Percent Effect is -3.23% in assay [1]; 13.2% in assay [2]; -1.92% in [3]; -1.28% in assay [4]; 12% in [5]; -3.19% in the assay with Trypanosoma cruzi. The Percent Effect in [6] worked out at 1.92%; in assay [7], 8.69%; in the assay filed under Homo sapiens, 23.7%; in assay [8] it was 30%; in [9] it was 5.39%; in assay [10], 9.76%. The Percent Effect in assay [11] is -7.21%.
Take `CCOCC(O)CN1CCN(C(=O)Cc2ccccc2Cl)CC1` (stereo not given): the Percent Effect in [1] was -5.33%; in assay [2], 0%; in assay [3], -2.7%; in assay [4] it was 8.88%; in assay [5], -1.32%; in the assay with Trypanosoma cruzi, -8.08%. Moreover, the Percent Effect was 4.21% in assay [6]; 9.36% in assay [7]; 14% in the assay filed under Homo sapiens; 19.1% in assay [8]; 0.49% in assay [9]; -2.44% in [10]. Also, in [11], the Percent Effect was -1.37%.
For the compound `CN1C(=O)C2(CCN(CC3CC3)CC2)c2ccccc21`, the Percent Effect is -0.0958% in [1]; 10.8% in assay [2]; -2.95% in [3]; -1.71% in assay [4]; -10.2% in assay [5]; -6.16% in the assay with Trypanosoma cruzi. For the same compound, the Percent Effect is 0.955% in assay [6]; 16.4% in assay [7]; -8.93% in the assay filed under Homo sapiens; -0.91% in [8]; 2.16% in assay [9]; 17.9% in assay [10]. Moreover, in [11], the Percent Effect is -2.43%.
